Substitutions are numbered along the chain they refer to; changes in the protein carry UniProt numbers. Over roughly 16,000 sequences, “ka relative to ugcaugu” has its median near 0.0091; the highest 2% begin near 0.032. This is one part of a sample in which the highest values are shown more often than they occur.
T1: RBFOX1 RRM (Homo sapiens, UniProt Q9NWB1 109-208)
T1 sequence: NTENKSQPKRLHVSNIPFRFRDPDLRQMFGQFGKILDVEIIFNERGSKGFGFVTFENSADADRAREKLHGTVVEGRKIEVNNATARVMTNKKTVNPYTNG

B1: CGUGGUC (DNA:RNA)
RNA: GGGAGACCGGAAUUCAGAUUGUCCCGUGGUCUUAAAUCCCGUCGUAGCCACCA
DNA 1: CAATCTGAATTCCGGTCTCCC
DNA 2: TGGTGGCTACGACGGGATT
B2: UCUGCGG (DNA:RNA)
RNA: B1 RNA with C25U, G26C, G29C, U30G, C31G
DNA 1: CAATCTGAATTCCGGTCTCCC
DNA 2: TGGTGGCTACGACGGGATT
B3: AAAACGU (DNA:RNA)
RNA: GGGAGACCGGAAUUCAGAUUGUCCAAAACGUUUAAAUCCCGUCGUAGCCACCA
DNA 1: CAATCTGAATTCCGGTCTCCC
DNA 2: TGGTGGCTACGACGGGATT
B4: AGUCCGC (DNA:RNA)
RNA: B3 RNA with A26G, A27U, A28C, U31C
DNA 1: CAATCTGAATTCCGGTCTCCC
DNA 2: TGGTGGCTACGACGGGATT
B5: GCGAAUC (DNA:RNA)
RNA: B1 RNA with C25G, G26C, U27G, G28A, G29A
DNA 1: CAATCTGAATTCCGGTCTCCC
DNA 2: TGGTGGCTACGACGGGATT
B6: GCGAAUG (DNA:RNA)
RNA: B3 RNA with A25G, A26C, A27G, C29A, G30U, U31G
DNA 1: CAATCTGAATTCCGGTCTCCC
DNA 2: TGGTGGCTACGACGGGATT
B7: GCGCGAA (DNA:RNA)
RNA: B1 RNA with C25G, G26C, U27G, G28C, U30A, C31A
DNA 1: CAATCTGAATTCCGGTCTCCC
DNA 2: TGGTGGCTACGACGGGATT
B8: GAGAAUG (DNA:RNA)
RNA: B3 RNA with A25G, A27G, C29A, G30U, U31G
DNA 1: CAATCTGAATTCCGGTCTCCC
DNA 2: TGGTGGCTACGACGGGATT
B9: GUGACCG (DNA:RNA)
RNA: B3 RNA with A25G, A26U, A27G, G30C, U31G
DNA 1: CAATCTGAATTCCGGTCTCCC
DNA 2: TGGTGGCTACGACGGGATT
B10: GGAAAUG (DNA:RNA)
RNA: B3 RNA with A25G, A26G, C29A, G30U, U31G
DNA 1: CAATCTGAATTCCGGTCTCCC
DNA 2: TGGTGGCTACGACGGGATT
B11: GGGAAUG (DNA:RNA)
RNA: B1 RNA with C25G, U27G, G28A, G29A, C31G
DNA 1: CAATCTGAATTCCGGTCTCCC
DNA 2: TGGTGGCTACGACGGGATT
B12: GAGAUUG (DNA:RNA)
RNA: B3 RNA with A25G, A27G, C29U, G30U, U31G
DNA 1: CAATCTGAATTCCGGTCTCCC
DNA 2: TGGTGGCTACGACGGGATT
B13: GUGAAUC (DNA:RNA)
RNA: B1 RNA with C25G, G26U, U27G, G28A, G29A
DNA 1: CAATCTGAATTCCGGTCTCCC
DNA 2: TGGTGGCTACGACGGGATT
B14: GAGACCG (DNA:RNA)
RNA: B3 RNA with A25G, A27G, G30C, U31G
DNA 1: CAATCTGAATTCCGGTCTCCC
DNA 2: TGGTGGCTACGACGGGATT
B15: GUGAAUG (DNA:RNA)
RNA: B3 RNA with A25G, A26U, A27G, C29A, G30U, U31G
DNA 1: CAATCTGAATTCCGGTCTCCC
DNA 2: TGGTGGCTACGACGGGATT
B16: GUUAAUG (DNA:RNA)
RNA: B1 RNA with C25G, G26U, G28A, G29A, C31G
DNA 1: CAATCTGAATTCCGGTCTCCC
DNA 2: TGGTGGCTACGACGGGATT
B17: UGACAAG (DNA:RNA)
RNA: B3 RNA with A25U, A26G, A28C, C29A, G30A, U31G
DNA 1: CAATCTGAATTCCGGTCTCCC
DNA 2: TGGTGGCTACGACGGGATT
B18: ACGCUGG (DNA:RNA)
RNA: B3 RNA with A26C, A27G, A28C, C29U, U31G
DNA 1: CAATCTGAATTCCGGTCTCCC
DNA 2: TGGTGGCTACGACGGGATT
B19: UGGCAAU (DNA:RNA)
RNA: B3 RNA with A25U, A26G, A27G, A28C, C29A, G30A
DNA 1: CAATCTGAATTCCGGTCTCCC
DNA 2: TGGTGGCTACGACGGGATT
B20: CACCCCG (DNA:RNA)
RNA: B3 RNA with A25C, A27C, A28C, G30C, U31G
DNA 1: CAATCTGAATTCCGGTCTCCC
DNA 2: TGGTGGCTACGACGGGATT
B21: CUUGCCC (DNA:RNA)
RNA: B1 RNA with G26U, G29C, U30C
DNA 1: CAATCTGAATTCCGGTCTCCC
DNA 2: TGGTGGCTACGACGGGATT
B22: CAAUCGU (DNA:RNA)
RNA: B3 RNA with A25C, A28U
DNA 1: CAATCTGAATTCCGGTCTCCC
DNA 2: TGGTGGCTACGACGGGATT
B23: ACUUACA (DNA:RNA)
RNA: B3 RNA with A26C, A27U, A28U, C29A, G30C, U31A
DNA 1: CAATCTGAATTCCGGTCTCCC
DNA 2: TGGTGGCTACGACGGGATT
B24: CACUUGG (DNA:RNA)
RNA: B3 RNA with A25C, A27C, A28U, C29U, U31G
DNA 1: CAATCTGAATTCCGGTCTCCC
DNA 2: TGGTGGCTACGACGGGATT
B25: AGGAAUG (DNA:RNA)
RNA: B3 RNA with A26G, A27G, C29A, G30U, U31G
DNA 1: CAATCTGAATTCCGGTCTCCC
DNA 2: TGGTGGCTACGACGGGATT
B26: UCGAAUC (DNA:RNA)
RNA: B1 RNA with C25U, G26C, U27G, G28A, G29A
DNA 1: CAATCTGAATTCCGGTCTCCC
DNA 2: TGGTGGCTACGACGGGATT
B27: AGGAAUC (DNA:RNA)
RNA: B1 RNA with C25A, U27G, G28A, G29A
DNA 1: CAATCTGAATTCCGGTCTCCC
DNA 2: TGGTGGCTACGACGGGATT
B28: GUAAUGU (DNA:RNA)
RNA: B3 RNA with A25G, A26U, C29U
DNA 1: CAATCTGAATTCCGGTCTCCC
DNA 2: TGGTGGCTACGACGGGATT
B29: CGGAAUG (DNA:RNA)
RNA: B1 RNA with U27G, G28A, G29A, C31G
DNA 1: CAATCTGAATTCCGGTCTCCC
DNA 2: TGGTGGCTACGACGGGATT
B30: AGGAUUG (DNA:RNA)
RNA: B3 RNA with A26G, A27G, C29U, G30U, U31G
DNA 1: CAATCTGAATTCCGGTCTCCC
DNA 2: TGGTGGCTACGACGGGATT
B31: UCGAUUG (DNA:RNA)
RNA: B3 RNA with A25U, A26C, A27G, C29U, G30U, U31G
DNA 1: CAATCTGAATTCCGGTCTCCC
DNA 2: TGGTGGCTACGACGGGATT
B32: GUAAAUG (DNA:RNA)
RNA: B3 RNA with A25G, A26U, C29A, G30U, U31G
DNA 1: CAATCTGAATTCCGGTCTCCC
DNA 2: TGGTGGCTACGACGGGATT
B33: CGUCCGU (DNA:RNA)
RNA: B3 RNA with A25C, A26G, A27U, A28C
DNA 1: CAATCTGAATTCCGGTCTCCC
DNA 2: TGGTGGCTACGACGGGATT
B34: UCGAAUG (DNA:RNA)
RNA: B3 RNA with A25U, A26C, A27G, C29A, G30U, U31G
DNA 1: CAATCTGAATTCCGGTCTCCC
DNA 2: TGGTGGCTACGACGGGATT
B35: CGUAAUG (DNA:RNA)
RNA: B1 RNA with G28A, G29A, C31G
DNA 1: CAATCTGAATTCCGGTCTCCC
DNA 2: TGGTGGCTACGACGGGATT
B36: GGAAUGU (DNA:RNA)
RNA: B3 RNA with A25G, A26G, C29U
DNA 1: CAATCTGAATTCCGGTCTCCC
DNA 2: TGGTGGCTACGACGGGATT

molecular target: T1, RBFOX1 RRM; assay: EMSA; HiTS-Eq, 1 nM pool, 10 min; buffer printed only for the single-RNA assays: 10 mM Tris pH 7.5, 150 mM NaCl, 3.4 mM EDTA, 0.001% NP-40, 30 C; conditions: tags: His6 N-terminal (pET28a); label: 5' 32P
Summary of the method: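 Relative association constants, normalised to the cognate motif, were derived by comparing read counts of each RNA species with those of the control reaction. The RNA sequenced was the free fraction, separated by 8% native PAGE after a 10 min equilibration in 50 µL of 1 nM 5′-radiolabelled RNA (7 randomized nucleotides) with increasing concentrations of purified wild-type or mutant RbFox RRM.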

In order of rising binding signal:
1. B3  0.000755 KA relative to UGCAUGU
2. B23  0.00166 KA relative to UGCAUGU
3. B20  0.002 KA relative to UGCAUGU
4. B22  0.00595 KA relative to UGCAUGU
5. B21  0.00752 KA relative to UGCAUGU
6. B32  0.00894 KA relative to UGCAUGU
7. B14  0.00974 KA relative to UGCAUGU
8. B7  0.0104 KA relative to UGCAUGU
9. B24  0.0107 KA relative to UGCAUGU
10. B26  0.0109 KA relative to UGCAUGU
11. B16  0.0118 KA relative to UGCAUGU
12. B28  0.0122 KA relative to UGCAUGU
13. B5  0.0124 KA relative to UGCAUGU
14. B10  0.0124 KA relative to UGCAUGU
15. B33  0.0125 KA relative to UGCAUGU
16. B35  0.0127 KA relative to UGCAUGU
17. B4  0.0128 KA relative to UGCAUGU
18. B19  0.0132 KA relative to UGCAUGU
19. B27  0.0141 KA relative to UGCAUGU
20. B13  0.0142 KA relative to UGCAUGU
21. B17  0.0143 KA relative to UGCAUGU
22. B9  0.0167 KA relative to UGCAUGU
23. B1  0.017 KA relative to UGCAUGU
24. B18  0.0175 KA relative to UGCAUGU
25. B2  0.0178 KA relative to UGCAUGU
26. B12  0.019 KA relative to UGCAUGU
27. B31  0.0206 KA relative to UGCAUGU
28. B30  0.0293 KA relative to UGCAUGU
29. B8  0.0321 KA relative to UGCAUGU
30. B34  0.0323 KA relative to UGCAUGU
31. B15  0.0355 KA relative to UGCAUGU
32. B6  0.0369 KA relative to UGCAUGU
33. B25  0.0471 KA relative to UGCAUGU
34. B36  0.0563 KA relative to UGCAUGU
35. B29  0.0596 KA relative to UGCAUGU
36. B11  0.0951 KA relative to UGCAUGU
